According to PubChem BioAssay AID1159580 (chemical genetic matrix, 2015):
“And” between values parts separate entries of the source, which are not always exact repeats. Equal entries are not always repeated. Among all 5,500 compounds or so, about 2,000 (36%) were called active. Not shown: some 18% with an inconclusive outcome. Cut-off read from the data, not from the text of the source: active = normalized growth mostly below about 0.91 (no sharp cut-off); inconclusive = no clear call, values can overlap the other calls; inactive = mostly above about 0.92. This is one part of the list.

Test: chemical genetic growth profiling, strain panel (AID 1159580);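 note: tested at 20 µM; growth read once vehicle control cultures reached saturation at 30 °C; 1 = growth at the plate median or of vehicle wells; lower values mean less growth of the strain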
Conditions: growth OD
[1] = S. cerevisiae deletion strains, locus YDL101C, strain DUN1, active compounds read low
[2] = S. cerevisiae deletion strains, locus YHR030C, strain SLT2, active compounds read low
[3] = S. cerevisiae deletion strains, locus YHR079C, strain IRE1, active compounds read low
[4] = S. cerevisiae deletion strains, locus YJL095W, strain BCK1, active compounds read low
[5] = S. cerevisiae deletion strains, locus YJR066W, strain TOR1, active compounds read low
[6] = S. cerevisiae deletion strains, locus YLR113W, strain HOG1, active compounds read low
[7] = S. cerevisiae deletion strains, locus YNL183C, strain NPR1, active compounds read low
[8] = S. cerevisiae deletion strains, locus YOR061W, strain CKA2, active compounds read low
[9] = S. cerevisiae deletion strains, locus YOR231W, strain MKK1, active compounds read low
[10] = S. cerevisiae deletion strains, locus YPL256C, strain CLN2, active compounds read low

Measured: normalized growth

CC(C)OC(=O)Nc1cccc(Cl)c1
active: S. cerevisiae deletion strains, locus YBR021W, strain FUR4, active compounds read low 0.821 | S. cerevisiae deletion strains, locus YGR252W, strain gcn5, active compounds read low 0.752 | S. cerevisiae deletion strains, locus YLR418C, strain cdc73, active compounds read low 0.828 | S. cerevisiae deletion strains, locus YNL067W, strain RPL9B, active compounds read low 0.301 | S. cerevisiae deletion strains, locus YNL307C, strain MCK1, active compounds read low 0.863
inactive: S. cerevisiae deletion strains, locus YAL013W, strain DEP1, active compounds read low 0.988 | S. cerevisiae deletion strains, locus YBR229C, strain ROT2, active compounds read low 0.979 | S. cerevisiae deletion strains, locus YCL029C, strain bik1, active compounds read low 0.991 | S. cerevisiae deletion strains, locus YDL035C, strain GPR1, active compounds read low 0.966 | S. cerevisiae deletion strains, locus YDL074C, strain BRE1, active compounds read low 0.899 | [1] 0.986 | S. cerevisiae deletion strains, locus YDL134C, strain PPH21, active compounds read low 0.973 | S. cerevisiae deletion strains, locus YDL185W, strain tfp1, active compounds read low 0.997 | S. cerevisiae deletion strains, locus YDL192W, strain arf1, active compounds read low 0.995 | S. cerevisiae deletion strains, locus YDR101C, strain arx1, active compounds read low 0.984 | S. cerevisiae deletion strains, locus YDR150W, strain NUM1, active compounds read low 0.992 | S. cerevisiae deletion strains, locus YDR162C, strain NBP2, active compounds read low 0.979 | S. cerevisiae deletion strains, locus YDR318W, strain mcm21, active compounds read low 0.978 | S. cerevisiae deletion strains, locus YDR388W, active compounds read low 0.989 | S. cerevisiae deletion strains, locus YDR502C, strain sam2, active compounds read low 0.973 | S. cerevisiae deletion strains, locus YEL061C, strain CIN8, active compounds read low 0.992 | S. cerevisiae deletion strains, locus YER110C, active compounds read low 0.986 | S. cerevisiae deletion strains, locus YER155C, strain BEM2, active compounds read low 0.987 | S. cerevisiae deletion strains, locus YER167W, strain BCK2, active compounds read low 0.949 | S. cerevisiae deletion strains, locus YGL078C, strain dbp3, active compounds read low 0.997 | S. cerevisiae deletion strains, locus YGL086W, strain mad1, active compounds read low 0.995 | S. cerevisiae deletion strains, locus YGL248W, strain PDE1, active compounds read low 0.962 | S. cerevisiae deletion strains, locus YGR078C, strain PAC10, active compounds read low 0.955 | S. cerevisiae deletion strains, locus YGR135W, strain pre9, active compounds read low 0.969 | S. cerevisiae deletion strains, locus YGR229C, strain SMI1, active compounds read low 0.941 | [2] 0.983 and 1.01 | S. cerevisiae deletion strains, locus YHR079C, strain IRE1 (second series), active compounds read low 0.973 | [3] 0.975 | S. cerevisiae deletion strains, locus YHR094C, strain hxt1, active compounds read low 0.988 | S. cerevisiae deletion strains, locus YHR129C, strain ARP1, active compounds read low 0.993 | S. cerevisiae deletion strains, locus YHR200W, strain rpn10, active compounds read low 0.985 | S. cerevisiae deletion strains, locus YIL066C, strain RNR3, active compounds read low 0.905 | S. cerevisiae deletion strains, locus YIL073C, strain SPO22, active compounds read low 0.895 | S. cerevisiae deletion strains, locus YIL125W, strain kgd1, active compounds read low 0.992 | S. cerevisiae deletion strains, locus YIR030C, strain dcg1, active compounds read low 0.981 | [4] 0.976 and 1 | S. cerevisiae deletion strains, locus YJL134W, strain LCB3, active compounds read low 1.01 | S. cerevisiae deletion strains, locus YJL168C, strain set2, active compounds read low 0.987 | S. cerevisiae deletion strains, locus YJL187C, strain SWE1 (second series), active compounds read low 0.99 | S. cerevisiae deletion strains, locus YJR043C, strain POL32, active compounds read low 1.07 | [5] 0.937 | S. cerevisiae deletion strains, locus YJR075W, strain HOC1, active compounds read low 0.994 | S. cerevisiae deletion strains, locus YKL009W, strain mrt4, active compounds read low 0.954 | S. cerevisiae deletion strains, locus YKL068W, active compounds read low 0.997 | S. cerevisiae deletion strains, locus YKL085W, strain MDH1 (second series), active compounds read low 0.991 | S. cerevisiae deletion strains, locus YKL085W, strain MDH1, active compounds read low 0.991 | S. cerevisiae deletion strains, locus YKL190W, strain CNB1, active compounds read low 0.98 | S. cerevisiae deletion strains, locus YKR001C, strain vps1, active compounds read low 0.958 | S. cerevisiae deletion strains, locus YLR039C, strain RIC1, active compounds read low 0.951 | S. cerevisiae deletion strains, locus YLR058C, strain SHM2, active compounds read low 0.987 | S. cerevisiae deletion strains, locus YLR102C, strain apc9, active compounds read low 0.987 | [6] 0.87 | S. cerevisiae deletion strains, locus YLR262C, strain YPT6, active compounds read low 0.888 | S. cerevisiae deletion strains, locus YLR268W, strain sec22, active compounds read low 0.99 | S. cerevisiae deletion strains, locus YLR330W, strain CHS5, active compounds read low 0.995 | S. cerevisiae deletion strains, locus YLR342W, strain FKS1 (second series), active compounds read low 0.944 | S. cerevisiae deletion strains, locus YLR371W, strain rom2, active compounds read low 0.974 | S. cerevisiae deletion strains, locus YML016C, strain PPZ1, active compounds read low 0.993 | S. cerevisiae deletion strains, locus YML032C, strain rad52, active compounds read low 0.936 | S. cerevisiae deletion strains, locus YML124C, strain tub3, active compounds read low 0.985 | S. cerevisiae deletion strains, locus YMR078C, strain ctf18, active compounds read low 0.935 | S. cerevisiae deletion strains, locus YMR223W, strain ubp8, active compounds read low 0.959 | S. cerevisiae deletion strains, locus YMR263W, strain SAP30, active compounds read low 0.988 | S. cerevisiae deletion strains, locus YMR307W, strain GAS1, active compounds read low 0.891 | S. cerevisiae deletion strains, locus YNL128W, strain TEP1, active compounds read low 1.01 | S. cerevisiae deletion strains, locus YNL153C, strain GIM3, active compounds read low 0.999 | [7] 0.94 | S. cerevisiae deletion strains, locus YNL233W, strain BNI4, active compounds read low 1 | S. cerevisiae deletion strains, locus YNL250W, strain rad50, active compounds read low 0.955 | S. cerevisiae deletion strains, locus YNL271C, strain bni1, active compounds read low 0.976 | S. cerevisiae deletion strains, locus YNL298W, strain CLA4, active compounds read low 0.998 | S. cerevisiae deletion strains, locus YNL322C, strain KRE1, active compounds read low 1 | S. cerevisiae deletion strains, locus YNR052C, strain pop2, active compounds read low 0.985 | S. cerevisiae deletion strains, locus YOL006C, strain TOP1, active compounds read low 0.712 | S. cerevisiae deletion strains, locus YOL012C, strain htz1 0.915 | S. cerevisiae deletion strains, locus YOL147C, strain pex11, active compounds read low 0.98 | [8] 0.992 | S. cerevisiae deletion strains, locus YOR069W, strain VPS5, active compounds read low 0.996 | S. cerevisiae deletion strains, locus YOR136W, strain idh2, active compounds read low 0.977 | S. cerevisiae deletion strains, locus YOR144C, strain elg1, active compounds read low 0.987 | S. cerevisiae deletion strains, locus YOR184W, strain ser1, active compounds read low 0.906 | [9] 0.985 | S. cerevisiae deletion strains, locus YOR316C, strain cot1, active compounds read low 0.995 | S. cerevisiae deletion strains, locus YPL055C, strain LGE1, active compounds read low 0.955 | S. cerevisiae deletion strains, locus YPL241C, strain CIN2, active compounds read low 0.994 | [10] 0.992 | S. cerevisiae deletion strains, locus YPR119W, strain clb2, active compounds read low 0.986 | S. cerevisiae deletion strains, locus YPR141C, strain kar3, active compounds read low 0.995 | S. cerevisiae deletion strains, locus YPR163C, strain tif3, active compounds read low 0.983 | S. cerevisiae deletion strains, locus YPR167C, strain met16, active compounds read low 0.986 | S. cerevisiae deletion strains, strain wtn01, active compounds read low 0.976 | S. cerevisiae strains, strain wild type, active compounds read low 0.997

O=C(/C=C/c1ccc(Cl)cc1)Nc1cccc(Cl)c1
inactive: S. cerevisiae deletion strains, locus YAR019C, strain CDC15, active compounds read low 0.958 | S. cerevisiae deletion strains, locus YBL105C, strain PKC1, active compounds read low 0.948 | S. cerevisiae deletion strains, locus YBR135W, strain CKS1, active compounds read low 0.961 | S. cerevisiae deletion strains, locus YBR136W, strain MEC1, active compounds read low 0.961 | S. cerevisiae deletion strains, locus YBR160W, strain CDC28, active compounds read low 0.961 | S. cerevisiae deletion strains, locus YDL017W, strain CDC7, active compounds read low 0.949 | S. cerevisiae deletion strains, locus YDL028C, strain MPS1, active compounds read low 0.951 | [1] 0.973 | S. cerevisiae deletion strains, locus YDL108W, strain KIN28, active compounds read low 0.961 | S. cerevisiae deletion strains, locus YDL132W, strain cdc53, active compounds read low 0.962 | S. cerevisiae deletion strains, locus YDL214C, strain PRR2, active compounds read low 0.88 | S. cerevisiae deletion strains, locus YDR052C, strain DBF4, active compounds read low 0.952 | S. cerevisiae deletion strains, locus YDR054C, strain cdc34, active compounds read low 0.958 | S. cerevisiae deletion strains, locus YDR226W, strain ADK1, active compounds read low 0.95 | S. cerevisiae deletion strains, locus YDR477W, strain SNF1, active compounds read low 0.838 | S. cerevisiae deletion strains, locus YER123W, strain YCK3, active compounds read low 0.631 | S. cerevisiae deletion strains, locus YER133W, strain GLC7, active compounds read low 0.831 | S. cerevisiae deletion strains, locus YFL009W, strain cdc4, active compounds read low 0.963 | S. cerevisiae deletion strains, locus YFL029C, strain CAK1, active compounds read low 0.949 | S. cerevisiae deletion strains, locus YFR003C, strain YPI1, active compounds read low 0.953 | S. cerevisiae deletion strains, locus YFR019W, strain FAB1, active compounds read low 0.936 | S. cerevisiae deletion strains, locus YFR028C, strain CDC14, active compounds read low 0.968 | S. cerevisiae deletion strains, locus YGR040W, strain KSS1, active compounds read low 0.816 | S. cerevisiae deletion strains, locus YGR052W, strain FMP48, active compounds read low 0.819 | S. cerevisiae deletion strains, locus YGR092W, strain DBF2, active compounds read low 0.485 | [3] 0.853 | S. cerevisiae deletion strains, locus YHR082C, strain KSP1, active compounds read low 0.875 | S. cerevisiae deletion strains, locus YHR205W, strain SCH9, active compounds read low 0.744 | S. cerevisiae deletion strains, locus YIL147C, strain SLN1, active compounds read low 0.96 | [4] 0.754 | S. cerevisiae deletion strains, locus YJL128C, strain PBS2, active compounds read low 0.919 | S. cerevisiae deletion strains, locus YJL157C, strain FAR1, active compounds read low 0.889 | S. cerevisiae deletion strains, locus YJR016C, strain ILV3, active compounds read low 0.965 | S. cerevisiae deletion strains, locus YJR066W, strain TOR1 (second series), active compounds read low 0.877 | [5] 0.831 | S. cerevisiae deletion strains, locus YKL048C, strain ELM1, active compounds read low 0.895 | S. cerevisiae deletion strains, locus YKL067W, strain YNK1, active compounds read low 0.876 | S. cerevisiae deletion strains, locus YKL101W, strain HSL1, active compounds read low 0.872 | S. cerevisiae deletion strains, locus YKL193C, strain SDS22, active compounds read low 0.956 | S. cerevisiae deletion strains, locus YKL203C, strain TOR2, active compounds read low 0.881 | S. cerevisiae deletion strains, locus YLR133W, strain CKI1, active compounds read low 0.864 | S. cerevisiae deletion strains, locus YLR403W, strain SFP1, active compounds read low 0.774 | S. cerevisiae deletion strains, locus YML070W, strain DAK1, active compounds read low 0.798 | S. cerevisiae deletion strains, locus YMR001C, strain CDC5, active compounds read low 0.96 | S. cerevisiae deletion strains, locus YMR205C, strain PFK2 (second series), active compounds read low 0.886 | S. cerevisiae deletion strains, locus YMR277W, strain FCP1, active compounds read low 0.957 | S. cerevisiae deletion strains, locus YNL006W, strain LST8, active compounds read low 0.971 | S. cerevisiae deletion strains, locus YNL020C, strain ARK1, active compounds read low 0.883 | S. cerevisiae deletion strains, locus YNL161W, strain CBK1, active compounds read low 0.965 | [7] 0.796 | S. cerevisiae deletion strains, locus YNL207W, strain RIO2, active compounds read low 0.948 | S. cerevisiae deletion strains, locus YNL222W, strain SSU72, active compounds read low 0.961 | S. cerevisiae deletion strains, locus YNL307C, strain MCK1 (second series), active compounds read low 0.699 | S. cerevisiae deletion strains, locus YOL078W, strain AVO1, active compounds read low 0.938 | S. cerevisiae deletion strains, locus YOL136C, strain PFK27, active compounds read low 0.839 | [8] 0.857 | S. cerevisiae deletion strains, locus YOR119C, strain RIO1, active compounds read low 0.867 | [9] 0.837 | S. cerevisiae deletion strains, locus YOR329C, strain SCD5, active compounds read low 0.957 | S. cerevisiae deletion strains, locus YPL031C, strain PHO85, active compounds read low 0.835 | S. cerevisiae deletion strains, locus YPL153C, strain RAD53, active compounds read low 0.863 | S. cerevisiae deletion strains, locus YPL204W, strain HRR25, active compounds read low 0.822 | S. cerevisiae deletion strains, locus YPL209C, strain IPL1, active compounds read low 0.96 | [10] 0.862 | S. cerevisiae deletion strains, locus YPR025C, strain CCL1, active compounds read low 0.952 | S. cerevisiae deletion strains, locus YPR106W, strain ISR1, active compounds read low 0.944 | S. cerevisiae deletion strains, locus YPR111W, strain DBF20, active compounds read low 0.942 | S. cerevisiae deletion strains, strain NNK1, active compounds read low 0.96 | S. cerevisiae deletion strains, strain TSCII, active compounds read low 0.965
active: [2] 0.846 | [6] 0.816
